Key:
Experiment in all cases: log2 ratio of Biotin-Ahx-Ub-VS probe labelling (fragment/DMSO); higher = less target engagement (more negative = stronger competition), active = hit call of the paper (q ≤ 0.05, log2 ratio ≤ -1)
Details in all cases: compound concentration: 200 uM; treatment time: 3 h
[1] = target: T1, USP19 (UniProt O94966)
T1 sequence (whole entry): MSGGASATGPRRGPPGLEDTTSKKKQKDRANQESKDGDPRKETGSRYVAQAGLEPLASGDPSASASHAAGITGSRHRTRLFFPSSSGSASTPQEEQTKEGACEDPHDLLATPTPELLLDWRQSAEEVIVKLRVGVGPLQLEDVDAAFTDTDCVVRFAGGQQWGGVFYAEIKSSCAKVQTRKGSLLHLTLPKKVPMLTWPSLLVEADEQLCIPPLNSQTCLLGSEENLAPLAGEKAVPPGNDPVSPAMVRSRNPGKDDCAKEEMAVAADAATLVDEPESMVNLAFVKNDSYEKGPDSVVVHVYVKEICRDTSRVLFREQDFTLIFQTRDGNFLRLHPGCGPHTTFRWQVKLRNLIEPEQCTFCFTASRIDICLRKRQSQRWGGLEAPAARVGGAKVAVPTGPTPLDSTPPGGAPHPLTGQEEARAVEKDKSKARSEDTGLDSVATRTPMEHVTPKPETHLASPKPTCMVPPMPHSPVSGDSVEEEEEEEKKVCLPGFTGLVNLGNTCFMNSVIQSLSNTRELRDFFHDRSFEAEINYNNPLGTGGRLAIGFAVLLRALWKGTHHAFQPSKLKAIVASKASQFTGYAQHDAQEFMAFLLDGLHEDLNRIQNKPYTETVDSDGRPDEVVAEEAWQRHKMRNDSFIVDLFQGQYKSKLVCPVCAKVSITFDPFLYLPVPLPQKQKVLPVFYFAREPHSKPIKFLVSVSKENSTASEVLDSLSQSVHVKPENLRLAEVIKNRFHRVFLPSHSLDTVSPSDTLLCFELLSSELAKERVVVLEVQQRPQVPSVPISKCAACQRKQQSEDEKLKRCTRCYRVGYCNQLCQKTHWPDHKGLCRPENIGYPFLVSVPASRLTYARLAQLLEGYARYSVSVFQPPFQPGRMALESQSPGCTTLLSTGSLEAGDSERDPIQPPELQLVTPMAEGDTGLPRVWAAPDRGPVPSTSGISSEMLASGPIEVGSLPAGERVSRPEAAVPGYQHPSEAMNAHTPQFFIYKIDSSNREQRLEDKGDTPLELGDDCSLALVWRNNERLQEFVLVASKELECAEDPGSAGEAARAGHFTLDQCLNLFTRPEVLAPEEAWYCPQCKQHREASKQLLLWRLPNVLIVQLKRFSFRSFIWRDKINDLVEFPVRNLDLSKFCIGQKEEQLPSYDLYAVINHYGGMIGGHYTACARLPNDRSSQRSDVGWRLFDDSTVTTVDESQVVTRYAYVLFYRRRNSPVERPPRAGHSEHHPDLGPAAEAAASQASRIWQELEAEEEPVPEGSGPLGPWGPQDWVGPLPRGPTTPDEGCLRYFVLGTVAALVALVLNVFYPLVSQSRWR
Procedure, shortened: (§1)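 Labelling with Biotin-Ahx-Ub-VS (0.5 µM final, 1 h) followed a 3 h triplicate treatment of HEK293T lysate (495 µg per sample, Tris/CHAPS/IGEPAL buffer with protease inhibitors) with fragment at 200 µM or vehicle. Labelled DUBs were NeutrAvidin-enriched, digested with LysC and trypsin, and run by diaPASEF LC-MS/MS. The values, average log2 fragment/vehicle ratios by unpaired t-test, come from global-median-normalised Spectronaut label-free quantities. Proteins with ≥2 unique peptides were used.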

[2] = target: T2, USP22 (UniProt Q9UPT9)
T2 sequence (whole entry): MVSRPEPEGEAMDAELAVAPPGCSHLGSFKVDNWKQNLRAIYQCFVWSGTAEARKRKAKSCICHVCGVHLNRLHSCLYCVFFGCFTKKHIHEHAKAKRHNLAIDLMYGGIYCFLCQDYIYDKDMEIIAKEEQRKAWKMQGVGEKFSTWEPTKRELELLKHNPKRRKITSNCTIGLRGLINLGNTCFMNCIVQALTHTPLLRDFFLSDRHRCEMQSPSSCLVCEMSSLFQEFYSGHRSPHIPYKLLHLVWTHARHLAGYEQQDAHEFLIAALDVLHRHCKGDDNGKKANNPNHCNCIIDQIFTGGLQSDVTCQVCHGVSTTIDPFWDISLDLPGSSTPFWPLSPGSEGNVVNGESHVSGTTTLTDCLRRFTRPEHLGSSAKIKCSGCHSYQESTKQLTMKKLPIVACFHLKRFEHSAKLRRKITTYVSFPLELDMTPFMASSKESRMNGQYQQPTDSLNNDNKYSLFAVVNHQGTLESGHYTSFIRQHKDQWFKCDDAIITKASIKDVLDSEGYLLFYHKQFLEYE
Procedure, shortened: as §1

[3] = target: USP24 (UniProt Q9UPU5)
USP24, sequence (Q9UPU5 whole entry): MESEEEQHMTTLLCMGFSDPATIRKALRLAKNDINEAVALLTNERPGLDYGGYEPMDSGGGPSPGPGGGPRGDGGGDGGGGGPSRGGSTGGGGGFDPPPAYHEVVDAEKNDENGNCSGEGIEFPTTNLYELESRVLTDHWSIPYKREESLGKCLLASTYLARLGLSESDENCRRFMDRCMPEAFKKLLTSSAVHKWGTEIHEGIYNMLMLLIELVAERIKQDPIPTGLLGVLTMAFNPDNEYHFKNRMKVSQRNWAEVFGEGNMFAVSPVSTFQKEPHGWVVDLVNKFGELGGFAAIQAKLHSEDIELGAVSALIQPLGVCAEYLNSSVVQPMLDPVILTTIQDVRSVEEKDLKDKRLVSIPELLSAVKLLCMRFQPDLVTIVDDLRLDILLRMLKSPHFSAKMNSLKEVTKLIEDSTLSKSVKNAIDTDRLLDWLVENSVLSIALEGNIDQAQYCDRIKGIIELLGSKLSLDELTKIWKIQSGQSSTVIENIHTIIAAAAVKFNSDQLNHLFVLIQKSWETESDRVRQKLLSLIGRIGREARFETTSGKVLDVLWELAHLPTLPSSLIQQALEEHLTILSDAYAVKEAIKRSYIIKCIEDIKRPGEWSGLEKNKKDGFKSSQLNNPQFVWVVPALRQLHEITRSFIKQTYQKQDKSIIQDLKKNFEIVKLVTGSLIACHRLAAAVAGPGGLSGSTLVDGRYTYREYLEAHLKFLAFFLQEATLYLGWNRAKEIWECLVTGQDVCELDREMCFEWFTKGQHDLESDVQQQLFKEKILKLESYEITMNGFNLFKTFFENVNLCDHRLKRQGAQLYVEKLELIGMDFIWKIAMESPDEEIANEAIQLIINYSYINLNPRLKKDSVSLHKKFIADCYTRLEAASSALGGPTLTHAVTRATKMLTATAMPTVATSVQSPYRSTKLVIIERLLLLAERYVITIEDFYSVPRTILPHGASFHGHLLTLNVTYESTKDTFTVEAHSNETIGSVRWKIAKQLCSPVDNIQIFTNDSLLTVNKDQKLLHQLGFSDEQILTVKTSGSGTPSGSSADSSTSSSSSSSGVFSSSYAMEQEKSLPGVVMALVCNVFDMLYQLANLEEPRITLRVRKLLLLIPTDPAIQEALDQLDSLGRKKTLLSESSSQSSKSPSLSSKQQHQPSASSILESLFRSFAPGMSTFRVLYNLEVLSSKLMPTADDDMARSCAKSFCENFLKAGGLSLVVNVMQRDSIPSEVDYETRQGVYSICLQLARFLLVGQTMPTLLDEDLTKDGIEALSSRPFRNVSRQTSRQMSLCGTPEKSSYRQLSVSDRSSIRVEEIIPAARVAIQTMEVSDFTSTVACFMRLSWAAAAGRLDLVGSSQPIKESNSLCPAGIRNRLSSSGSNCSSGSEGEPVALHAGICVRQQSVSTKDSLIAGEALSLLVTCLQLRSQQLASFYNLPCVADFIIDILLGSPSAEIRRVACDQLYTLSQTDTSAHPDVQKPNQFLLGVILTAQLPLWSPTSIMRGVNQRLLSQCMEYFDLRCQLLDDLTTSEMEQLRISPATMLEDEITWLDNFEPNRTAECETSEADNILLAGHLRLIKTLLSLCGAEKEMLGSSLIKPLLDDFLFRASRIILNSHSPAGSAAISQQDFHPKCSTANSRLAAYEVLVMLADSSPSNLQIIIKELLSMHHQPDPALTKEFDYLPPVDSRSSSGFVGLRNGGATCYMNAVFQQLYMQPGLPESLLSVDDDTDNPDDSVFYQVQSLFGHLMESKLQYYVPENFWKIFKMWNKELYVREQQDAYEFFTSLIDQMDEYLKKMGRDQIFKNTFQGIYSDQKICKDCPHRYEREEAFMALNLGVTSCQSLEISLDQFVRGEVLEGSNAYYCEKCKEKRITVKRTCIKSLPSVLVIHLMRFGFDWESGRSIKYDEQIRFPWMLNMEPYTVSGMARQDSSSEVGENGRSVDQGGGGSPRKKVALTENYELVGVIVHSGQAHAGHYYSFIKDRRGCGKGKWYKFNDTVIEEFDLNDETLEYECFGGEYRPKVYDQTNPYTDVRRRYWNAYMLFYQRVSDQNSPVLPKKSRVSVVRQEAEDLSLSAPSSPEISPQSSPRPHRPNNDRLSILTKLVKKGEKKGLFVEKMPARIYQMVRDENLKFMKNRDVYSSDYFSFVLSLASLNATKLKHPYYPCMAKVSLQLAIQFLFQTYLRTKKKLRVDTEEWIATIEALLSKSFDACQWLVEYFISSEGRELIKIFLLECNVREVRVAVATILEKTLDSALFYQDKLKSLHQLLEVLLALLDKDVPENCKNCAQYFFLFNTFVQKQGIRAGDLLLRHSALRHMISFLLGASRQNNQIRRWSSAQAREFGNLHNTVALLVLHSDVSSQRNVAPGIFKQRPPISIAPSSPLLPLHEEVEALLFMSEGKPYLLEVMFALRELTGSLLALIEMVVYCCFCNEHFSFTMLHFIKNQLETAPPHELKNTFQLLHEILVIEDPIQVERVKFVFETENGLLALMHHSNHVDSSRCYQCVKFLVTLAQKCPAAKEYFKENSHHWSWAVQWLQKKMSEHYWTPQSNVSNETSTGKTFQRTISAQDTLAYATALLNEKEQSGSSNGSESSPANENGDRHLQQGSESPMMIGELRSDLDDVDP
Procedure, shortened: as §1

[4] = target: T3, USP25 (UniProt Q9UHP3)
T3 sequence (whole entry): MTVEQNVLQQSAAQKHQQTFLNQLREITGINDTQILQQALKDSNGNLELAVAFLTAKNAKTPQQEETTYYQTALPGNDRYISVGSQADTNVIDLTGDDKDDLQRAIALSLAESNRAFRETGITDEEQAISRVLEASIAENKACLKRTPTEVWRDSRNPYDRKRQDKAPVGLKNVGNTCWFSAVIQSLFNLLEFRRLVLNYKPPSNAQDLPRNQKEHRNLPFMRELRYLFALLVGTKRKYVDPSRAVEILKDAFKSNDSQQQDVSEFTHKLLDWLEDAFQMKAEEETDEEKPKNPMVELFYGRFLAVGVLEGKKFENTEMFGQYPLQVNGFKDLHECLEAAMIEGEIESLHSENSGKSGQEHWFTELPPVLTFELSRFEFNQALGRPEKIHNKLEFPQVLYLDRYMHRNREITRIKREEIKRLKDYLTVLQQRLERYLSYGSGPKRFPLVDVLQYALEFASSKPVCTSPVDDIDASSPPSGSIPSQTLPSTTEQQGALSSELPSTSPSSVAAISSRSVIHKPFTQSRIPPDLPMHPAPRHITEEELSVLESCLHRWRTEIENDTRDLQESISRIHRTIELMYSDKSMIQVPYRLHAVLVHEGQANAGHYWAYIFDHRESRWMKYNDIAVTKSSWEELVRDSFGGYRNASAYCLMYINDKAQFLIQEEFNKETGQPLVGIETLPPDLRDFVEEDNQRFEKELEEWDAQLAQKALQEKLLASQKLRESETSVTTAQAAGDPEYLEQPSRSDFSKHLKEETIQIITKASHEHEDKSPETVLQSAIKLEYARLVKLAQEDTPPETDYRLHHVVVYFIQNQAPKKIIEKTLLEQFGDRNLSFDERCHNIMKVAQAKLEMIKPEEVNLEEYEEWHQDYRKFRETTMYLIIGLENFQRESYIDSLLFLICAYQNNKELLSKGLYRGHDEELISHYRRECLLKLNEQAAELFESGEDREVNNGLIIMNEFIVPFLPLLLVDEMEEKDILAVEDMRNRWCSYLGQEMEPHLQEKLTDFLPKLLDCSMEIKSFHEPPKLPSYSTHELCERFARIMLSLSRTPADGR
Procedure, shortened: as §1

[5] = target: T4, USP28 (UniProt Q96RU2)
T4 sequence (whole entry): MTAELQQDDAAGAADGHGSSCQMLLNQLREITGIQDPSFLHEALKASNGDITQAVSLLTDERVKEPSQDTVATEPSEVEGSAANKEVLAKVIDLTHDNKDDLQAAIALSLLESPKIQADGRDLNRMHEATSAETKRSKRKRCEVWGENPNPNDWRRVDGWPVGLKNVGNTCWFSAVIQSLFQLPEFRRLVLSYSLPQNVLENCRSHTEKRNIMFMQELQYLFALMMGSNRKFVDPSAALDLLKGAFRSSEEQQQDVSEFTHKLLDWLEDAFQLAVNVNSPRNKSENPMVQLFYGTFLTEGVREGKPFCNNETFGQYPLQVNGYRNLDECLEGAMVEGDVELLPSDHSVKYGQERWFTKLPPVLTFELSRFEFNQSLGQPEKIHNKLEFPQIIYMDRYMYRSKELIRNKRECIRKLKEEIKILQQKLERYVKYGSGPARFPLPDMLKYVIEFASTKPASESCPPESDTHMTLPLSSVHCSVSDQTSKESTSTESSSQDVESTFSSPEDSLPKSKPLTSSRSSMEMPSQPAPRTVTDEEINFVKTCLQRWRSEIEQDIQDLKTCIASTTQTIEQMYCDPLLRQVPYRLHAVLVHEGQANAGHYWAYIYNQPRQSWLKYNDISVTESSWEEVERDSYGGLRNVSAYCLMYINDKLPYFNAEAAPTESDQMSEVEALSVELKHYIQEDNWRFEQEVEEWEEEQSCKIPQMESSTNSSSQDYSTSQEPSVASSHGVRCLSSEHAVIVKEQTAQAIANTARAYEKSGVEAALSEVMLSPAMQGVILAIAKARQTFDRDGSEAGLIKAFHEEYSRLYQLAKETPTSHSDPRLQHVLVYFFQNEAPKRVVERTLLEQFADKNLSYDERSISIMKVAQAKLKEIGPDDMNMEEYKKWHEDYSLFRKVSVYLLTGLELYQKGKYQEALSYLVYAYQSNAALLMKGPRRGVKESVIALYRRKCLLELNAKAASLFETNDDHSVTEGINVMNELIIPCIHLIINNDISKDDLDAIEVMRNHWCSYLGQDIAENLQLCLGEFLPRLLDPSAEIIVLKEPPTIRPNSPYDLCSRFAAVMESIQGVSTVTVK
Procedure, shortened: as §1

Measured: log2 ratio of Biotin-Ahx-Ub-VS probe labelling

O=C(CCl)NCc1ccc(N2CCOCC2)nc1
inactive: [1] -0.163 | [2] -0.181 | [3] -0.312 | [4] -0.432 | [5] -0.485
